Outcome and AC50 data for 40 compounds are collected here from PubChem BioAssay (EPA / NIEHS).

Activity calls are given as the source filed them. The calls were made as follows: active = hit-call score of the fitted dose curve at least 0.9, where 1 is the maximum; inconclusive = response in the unintended direction; inactive = score below 0.9.

A word on the AC50: it is the midpoint of the concentration-response curve, whichever way the signal moves.

The target of this assay is Estrogen receptor (Homo sapiens) (UniProt P03372). The assay is described as follows: OT_ER_ERaERa_1440: Odyssey Thera (OT) 24-hour HEK293T Protein-Complementation Assay for Estrogen Receptor-alpha/-alpha Homodimer (AID 2283349).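 Also: hits raise fluorescence above DMSO for agonists and antagonists alike.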 On the procedure: OT_ER_ERaERa_1440 is a cell-based assay that uses HEK293T, a human kidney cell line, with measurements taken at 24 hours after chemical dosing in a 384-well plate.OT_ER_ERaERa_1440 is one of one assay component(s) measured or calculated from the OT_ER_ERaERa_1440 assay. It is designed to make measurements of protein fragment complementation, a form of binding reporter, as detected with fluorescence intensity signals by Protein-fragment Complementation technology.Data from the assay component OT_ER_ERaERa_1440 was analyzed into 1 assay endpoint. This assay endpoint, OT_ER_ERaERa_1440, was analyzed in the positive analysis fitting direction relative to DMSO as the negative control and baseline of activity. Using a type of binding reporter, measures of receptor for gain-of-signal activity can be used to understand the binding at the pathway-level as they relate to the gene ESR1. Furthermore, this assay endpoint can be referred to as a primary readout, because the performed assay has only produced 1 assay endpoint. To generalize the intended target to other relatable targets, this assay endpoint is annotated to the nuclear receptor intended target family, where the subfamily is steroidal.
Sequence of Estrogen receptor (Homo sapiens) (P03372 whole entry, looked up, the tested form may be a part): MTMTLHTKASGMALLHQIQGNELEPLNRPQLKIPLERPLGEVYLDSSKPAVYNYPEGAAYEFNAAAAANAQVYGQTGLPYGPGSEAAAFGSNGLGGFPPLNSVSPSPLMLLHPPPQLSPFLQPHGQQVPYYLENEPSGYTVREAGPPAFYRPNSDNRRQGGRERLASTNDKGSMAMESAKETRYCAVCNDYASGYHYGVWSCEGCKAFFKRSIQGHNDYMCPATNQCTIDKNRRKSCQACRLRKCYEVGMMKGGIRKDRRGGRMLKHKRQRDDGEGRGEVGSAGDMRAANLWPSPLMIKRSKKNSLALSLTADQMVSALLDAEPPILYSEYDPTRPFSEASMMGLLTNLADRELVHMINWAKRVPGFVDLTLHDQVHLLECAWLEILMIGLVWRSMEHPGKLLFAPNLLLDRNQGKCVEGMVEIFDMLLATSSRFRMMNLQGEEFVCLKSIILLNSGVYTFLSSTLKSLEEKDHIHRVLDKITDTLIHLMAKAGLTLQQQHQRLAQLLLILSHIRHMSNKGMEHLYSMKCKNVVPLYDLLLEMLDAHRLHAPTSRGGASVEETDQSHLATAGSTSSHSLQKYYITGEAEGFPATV
Protein-fragment complementation assay, or PCA, is a method for the identification and quantification of protein-protein interactions. In the PCA, the proteins of interest ("bait" and "prey") are each covalently linked to fragments of a third protein (e.g. DHFR, which acts as a "reporter"). Interaction between the bait and the prey proteins brings the fragments of the reporter protein in close proximity to allow them to form a functional reporter protein whose activity can be measured. The OT ER alpha / ER alpha assay is a homodimer PCA of the ligand binding domain (amino acids 310-547) of human ER alpha stably expressed in HEK293T cells. […] Fluorescent signal in the basal state of the assay is very low and is primarily punctuate and cytoplasmic. Modulation of this assay is quantified as an increase in mean fluorescence intensity in the nucleus (for agonists) or in the nucleus and cytoplasm (antagonists) relative to vehicle controls, and can be quantified on a high content imaging device or a laser scanning cytometer. The latter instrument is favored for this assay because of the rapid mode of data acquisition, the ability to acquire data from the entire cell population in a well (as opposed to a fraction of the well on the high content devices) and the larger dynamic range typically achieved with this instrument. To assess sensitivity of the ER alpha/ER alpha LBD assay to ligand, cells were treated with the ER agonist 17 beta-estradiol (E2) in 10-point concentration- response format for 24 hours and monitored response on a laser scanning plate cytometer (Acumen eX3; TTP Lab Tech).
Regarding `COc1cc(OC)nc(NC(=O)NS(=O)(=O)c2ncccc2OCC(F)(F)F)n1`, the call was inactive.
In the case of `CCC(C)n1c(=O)[nH]c(C)c(Br)c1=O` (stereo not given), the result was inactive.
Turning to `Clc1nc(Cl)nc(Nc2ccccc2Cl)n1`, the outcome was inactive.
The same measure, in the same setting: in the case of `Cc1c(COC(=O)[C@@H]2[C@H](/C=C(\Cl)C(F)(F)F)C2(C)C)cccc1-c1ccccc1` it was “inactive”; in that of `CCOc1nc(F)cc2nc(S(=O)(=O)Nc3c(Cl)cccc3Cl)nn12`, “inactive”; in that of `Cc1ccc(N=CN(C)C=Nc2ccc(C)cc2C)c(C)c1`, “inactive”.
On the same count and under the same terms, in the case of `CC(C)=CC1C(C(=O)OCc2coc(Cc3ccccc3)c2)C1(C)C` (stereo not given) it was “inactive”; in that of `CNC(=O)N(C)c1nnc(C(C)(C)C)s1`, “inactive”.
Consider `COP(=S)(OC)SCn1nnc2ccccc2c1=O`, for which the call was inactive.
As for `COCC(=O)N(c1c(C)cccc1C)C(C)C(=O)OC` (stereo not given), the compound was classed as inactive.
Still for that read-out and setting: in the case of `CC(C)N1C(=O)N(c2ccccc2)CSC1=NC(C)(C)C` it was “inactive”; in that of `CC(C)NC(=O)N1CC(=O)N(c2cc(Cl)cc(Cl)c2)C1=O`, “inactive”.
Take `COc1cc(Cl)c(OC)cc1Cl`: the outcome was inactive.
On the same count and under the same terms, with `CCOP(=S)(OCC)Oc1nc(Cl)n(C(C)C)n1` the entry was “inactive”; with `CS(=O)(=O)c1cc(C(F)(F)F)ccc1C(=O)c1cnoc1C1CC1`, “inactive”.
As for `O=P(O)(O)CCCl`, the result was inactive.
The same measure, in the same setting: in the case of `Cc1cc(C)nc(Nc2ccccc2)n1` it was “inactive”.
On the same count and under the same terms, in the case of `CCN(CC)C(=O)C(C)Oc1cccc2ccccc12` (stereo not given) it was “inactive”; in that of `CC(C)N1C(=O)c2ccccc2NS1(=O)=O`, “inactive”.
Take `CCSC(=O)N1CCCCCC1`: the result was inactive.
In the case of `CCCCOCN(C(=O)CCl)c1c(CC)cccc1CC`, the compound was classed as inactive.
The same measure, in the same setting: in the case of `N#CN=C1SCCN1Cc1ccc(Cl)nc1` it was “inactive”; in that of `CCN(CC)c1nc(C)cc(OP(=S)(OC)OC)n1`, “inactive”.
The same measure, in the same setting: with `CCNP(=S)(OC)O/C(C)=C/C(=O)OC(C)C` (stereo not given) the entry was “inactive”; with `O=c1n(Cl)c(=O)n(Cl)c(=O)n1Cl`, “inactive”; with `CCCN(CC)CC1COC2(CCC(C(C)(C)C)CC2)O1` (stereo not given), “inactive”.
As for `CSC(=O)c1c(C(F)F)nc(C(F)(F)F)c(C(=O)SC)c1CC(C)C`, the AC50 is 47.1 µM (active).
Turning to `CC1(C)C(C(=O)OC(C#N)c2cccc(Oc3ccccc3)c2)C1(C)C` (stereo not given), the compound was called inactive.
The same measure, in the same setting: with `Cn1c(-c2ccccc2)cc(-c2ccccc2)[n+]1C` the entry was “inactive”; with `COCC(C)N(C(=O)CCl)c1c(C)csc1C` (stereo not given), “inactive”; with `C=C(C)CN(CC)c1c([N+](=O)[O-])cc(C(F)(F)F)cc1[N+](=O)[O-]`, “inactive”.
Still for that read-out and setting: with `CO/N=C(/C1=NOCCO1)c1ccccc1Oc1ncnc(Oc2ccccc2Cl)c1F` the entry was “inactive”; with `Nc1cnn(-c2ccccc2)c(=O)c1Cl`, “inactive”.
Still for that read-out and setting: in the case of `CCCCC(C#N)(Cn1cncn1)c1ccc(Cl)cc1` (stereo not given) it was “inactive”; in that of `CCCC(=NOCC)C1=C(O)CC(CC(C)SCC)CC1=O` (stereo not given), “inactive”.
Turning to `CCOP(=O)(OCC)Oc1nc(Cl)c(Cl)cc1Cl`, the compound was classed as inactive.
For `COC(=O)c1c(C(F)F)nc(C(F)(F)F)c(C2=NCCS2)c1CC(C)C`, the outcome was inactive.
The same measure, in the same setting: with `COP(=S)(OC)Oc1ccc([N+](=O)[O-])c(C)c1` the entry was “inactive”; with `CS(=O)(=O)c1ccc(C(=O)C2C(=O)CCCC2=O)c([N+](=O)[O-])c1`, “inactive”; with `CC(C)C1(C)N=C(c2ncccc2C(=O)O)NC1=O` (stereo not given), “inactive”.
